# Assay outcomes deposited in PubChem BioAssay by National Center for Advancing Translational Sciences (NCATS).
# AmpC detergent: blocks E. coli AmpC beta-lactamase in detergent assay; AmpC hydrolysis of nitrocefin, absorbance 480 nm, 0.01% Triton; P00811; Potency, µM (highest dose often 114 µM), for the others: at the top dose activity change, negative = inhibition, actives largely listed as inhibitors; AID 485294; 370,000 compounds, 0.041% hits;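 further: 0% = no-compound wells and -100% = no-enzyme wells; nearly all actives have a fitted effect of over 25% in size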
# Target sequence (P00811 whole entry, looked up): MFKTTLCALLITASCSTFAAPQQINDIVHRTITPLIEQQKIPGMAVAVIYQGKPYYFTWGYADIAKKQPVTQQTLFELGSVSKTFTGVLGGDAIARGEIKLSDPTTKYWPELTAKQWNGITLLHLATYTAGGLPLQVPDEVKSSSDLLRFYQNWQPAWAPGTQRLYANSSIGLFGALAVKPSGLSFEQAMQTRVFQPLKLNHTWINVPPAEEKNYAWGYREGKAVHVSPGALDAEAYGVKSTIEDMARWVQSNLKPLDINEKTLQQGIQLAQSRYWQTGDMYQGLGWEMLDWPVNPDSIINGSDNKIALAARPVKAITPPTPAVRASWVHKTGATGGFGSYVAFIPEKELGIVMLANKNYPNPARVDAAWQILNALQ
#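 AmpC (5.3 nM in the dispensed reagent) in 20 mM phosphate pH 7.0 with 0.01% (detergent screen) or 0.0001% Triton X-100 was preincubated with compounds for 15 min at room temperature. Nitrocefin was then added from an 800 uM solution, and hydrolysis was followed at 480 nm.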
# AmpC no deterg: AmpC beta-lactamase inhibition without detergent; P00811; AmpC nitrocefin hydrolysis, absorbance 480 nm, 0.0001% Triton; Potency, µM (doses to about 57.1 µM), without a hit: top-dose activity change, negative = inhibition, actives largely listed as inhibitors; 330,000 compounds, 0.52% hits; AID 485341;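 further: plate controls were no compound for no effect and no enzyme for full effect; nearly all actives have a fitted effect of over 20% in size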
#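 AmpC (5.3 nM in the dispensed reagent) in 20 mM phosphate pH 7.0 with 0.01% (detergent screen) or 0.0001% Triton X-100 was preincubated with compounds for 15 min at room temperature. Nitrocefin was then added from an 800 uM solution, and hydrolysis was followed at 480 nm.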
# AMA1 RON2 block: disrupts binding of P. falciparum AMA1 to RON2 | AlphaScreen AMA1-biotinylated RON2 peptide binding | Potency, µM (titrated, usually from 58.2 µM), without a hit: at the highest dose activity change, negative = inhibition, hits mostly inhibitors | 360,000 compounds, 0.2% hits | AID 720542;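 further: 0% = vehicle wells and -100% = peptide control; nearly all actives have a fitted effect of over 45% in size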
#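 AMA1 (3D7) with his tag at 25 nM final met compounds first, then biotinylated RON2 peptide at 25 nM; detection used donor plus acceptor beads, 10 µg/mL apiece, read by AlphaScreen after 30 min at room temperature.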
# LASV entry inh: inhibitors of Lassa virus binding or cell entry; Potency, µM (series often up to 37.9 µM), inactives show at the top dose activity change, negative = inhibition, hits mostly inhibitors; 300,000 compounds, 1.2% hits; Lassa virus pseudotype entry inhibition, cell reporter; calls by dose curve; tested in HEK293 cells; further: nearly all actives have a fitted effect of over 50% in size
# Marburg entry inh: Marburg virus entry inhibition | Marburg virus pseudotyped entry inhibition, cell reporter | Potency, µM (doses to about 37.8 µM), for the others: top-dose activity change, negative = inhibition, actives largely listed as inhibitors | 300,000 compounds, 1.8% hits | AID 540276; calls by dose curve; tested in HEK293 cells
# * hit, by the source's call; ? = inconclusive; nt = no result given; [ ] = dose if it differs, or a comment. An excerpt weighted towards active compounds, which were near 2.3% of everything screened. Unless noted, the call rests on the fitted dose curve; in most records, active means well fitted curve in the direction sought with a large enough effect; inconclusive means small, poorly fitted or top-dose-only effect, or another doubt; inactive means no such curve, though single readings can be large; an effect the other way counts as inactive or inconclusive. Unless noted, on the % scale 0 is the no-effect control and ±100 the full control effect; potency means the concentration at half of the fitted maximal effect.
SMILES,AmpC detergent,AmpC no deterg,AMA1 RON2 block,LASV entry inh,Marburg entry inh
CC(C)OCCCNC(=O)CN1C(=O)COc2ccc(S(=O)(=O)N3CCOCC3)cc21,-13%,nt,nt,-3%[46.1 µM],-6%[46.1 µM]
CCc1cccc(NC(=O)Cn2cc(C(=O)c3ccncc3)c(=O)c3cc(C)c(C)cc32)c1,-6%,nt,nt,12%[46.1 µM],nt
c1nc(N2CCCC2)c2[nH]cnc2n1,?,-19%,-14%,27%[14.3 µM],?
Cc1ccc(OCC(=O)Nc2cccc(C(=O)OCc3cc(=O)n4nc(C)sc4n3)c2)cc1,5%,nt,nt,?,nt
CC(=O)Nc1ccc(S(=O)(=O)NCCC(=O)N2CCN(C(c3ccccc3)c3ccccc3)CC2)cc1,-15%,113%,-1%,0.32µM*,5%
Cc1nnc(N2CCOCC2)c2nn(-c3ccccc3)c(C)c12,-8%,-22%,-2%,?,-24%
Cc1nnsc1C(=O)NC1CCCc2c1cnn2-c1ccccc1F (configuration not stated),3%,-10%,-3%,0.5µM*,?
O=C(c1ccc(COc2ccccc2Br)o1)N1N=C(C(F)F)CC1(O)C(F)F (configuration not stated),-13%,-30%,24%,-7%,7.1µM*
CC(C)c1ccccc1NC(=O)COC(=O)CCN1C(=O)/C(=C\C=C\c2ccccc2)SC1=S,-13%,-37%,-16%,?,?
O=C(NC1CCCCC1)C(=O)c1c(-c2ccccc2)[nH]c2ccccc12,-10%,13µM*,-5%,-18%,-3%
CC(C)CO/N=C1\C[C@@H](O)[C@@H](O)[C@@H]2[C@@H]3C(=O)N(c4ccc(F)cc4F)C(=O)[C@@H]3CC[C@@H]12,nt,nt,nt,nt,-10%[14.2 µM]
COc1cccc(/C(O)=C2\C(=O)C(=O)N(CCN(C)C)[C@@H]2c2ccc(Br)cc2)c1,nt,nt,nt,nt,0%[46.1 µM]
N#CCCN1CCN(C(=S)c2ccc(-c3cccc(Cl)c3)o2)CC1,-2%,80%,?,26%,-16%
Cc1cccc(NC(=O)/C(C#N)=C/c2cn(CC(=O)NCc3ccco3)c3ccccc23)c1,-8%,14µM*,0%,6%,?
CCCCCCSc1nsc(NC(=O)CC(C)C)n1,-6%,-15%,12%,-57%[46.1 µM],?
CC(CCN1CCCc2nc(C)c(C)cc21)=NOC[C@@H](C)[C@H](OCc1ccccc1)C(C)C,nt,nt,nt,nt,-24%[14.2 µM]
Cc1nc(N)nc(N)c1-c1ccc(Cl)c(Cl)c1,nt,nt,-13%,1µM*,?
Cc1cncn1CCc1nc2c3ccccc3nc(SCC(=O)Nc3cccc(Cl)c3)n2n1,11%,212%,-21%,?,6.5µM*
COc1cccc(Cn2cnc3c2c(=O)n(C)c(=O)n3C)c1,21%,nt,nt,2%[46.1 µM],?
COc1ccc(CCNC(=O)c2ccc(CS(=O)(=O)c3ccc(Cl)cc3)o2)cc1OC,-8%,25%,5%,26µM*,15µM*
CCN(CC)CC(C)(C)C(=O)/C=C/c1ccc(/C=C/C(=O)C(C)(C)CN(CC)CC)cc1,nt,nt,15%,3.5µM*,1.4µM*
Cc1nc(N2CCN(C(=O)c3cccs3)CC2)c2c3c(sc2n1)CCCC3,35µM*,48%,-4%,?,-3%[46.1 µM]
Cc1ccc(NC(=S)c2nc3ccccc3s2)cc1,-4%,-22%,10µM*,?,?
CCc1ccc(NC(=O)CC2C(=O)N(c3cccc(OC)c3)C(=O)N2Cc2ccc(F)cc2)cc1 (configuration not stated),16%,nt,nt,-18%[46.1 µM],nt
COc1ccc(/C=C/C(=O)c2cc(F)ccc2OC(=O)c2ccccc2C)cc1OC,?,2%,-14%,?,5.2µM*
SMILES,AmpC detergent,AmpC no deterg,AMA1 RON2 block,LASV entry inh,Marburg entry inh
CCSc1ncc(Cl)c(C(=O)N(Cc2ccccc2)c2ccc(OC)cc2)n1,-4%,nt,nt,-4%[46.1 µM],?
CCOc1ccc(OCC)c(NC(=O)C2CCN(S(=O)(=O)c3ccc(Br)s3)CC2)c1,9%,nt,nt,1%[46.1 µM],-3%[46.1 µM]
CCc1ccccc1NC(=O)Cn1ccn(-c2cc(C)cc(C)c2)c(=O)c1=O,-3%,nt,nt,3%[46.1 µM],nt
C[C@@H]1CC[C@H]2C(=O)O[C@@H](COc3ccc(C(C)(C)C)cc3)CN2[C@@H]1c1ccc(Br)cc1,nt,nt,nt,-5%[14.3 µM],?
CCN1C(=NCc2ccco2)N[C@@H](c2ccccc2)[C@H](C(=O)OC)[C@H]1C,nt,nt,nt,nt,13%[14.2 µM]
CO[C@@]1(NC(=O)C2SC(=C(C(N)=O)C(=O)O)S2)C(=O)N2C(C(=O)O)=C(CSc3nnnn3C)CS[C@@H]21 (some centres not stated),18µM*,7.1µM*,8%,nt,nt
CCN(CC)S(=O)(=O)c1ccc(C(=O)NCCSc2c[nH]c3ccccc23)cc1,2%,0%,1%,26µM*,-11%
COc1cccc(-n2cc(C(=O)Nc3ccccc3C(N)=O)c3ccccc3c2=O)c1,-5%,nt,nt,6%[46.1 µM],nt
CCOC(=O)c1cnc(-n2[nH]c(C)cc2=O)[nH]c1=O,2%,-16%,1.6µM*,7%[46.1 µM],2%[46.1 µM]
CCOC(=O)c1c(-c2ccc(-c3ccccc3)cc2)csc1NC(=O)CCN1CCOCC1,-1%,71%,-7%[11.6 µM],10µM*,?
COc1cccc(/C=N/NC(=O)CNC(=O)C(c2ccccc2)c2ccccc2)c1O,1%,-30%,54%,10µM*,?
CC(C)COc1ccc(C(=O)N2CCCCC2CCN2CCCCC2)cc1 (configuration not stated),-2%,nt,nt,?,-5%[46.1 µM]
CN1CCN(c2ccc(NC(=O)c3ccco3)cc2Cl)CC1,-7%,-24%,-3%,nt,nt
O=C(Nc1ccc(F)cc1C(F)(F)F)C1CCN(c2ncccn2)CC1,16%,nt,nt,17%[46.1 µM],-11%[46.1 µM]
CCCCN(CC)CCCNC(=O)c1cc2c(=O)n(CC)c3ccccc3c2s1,-5%,36%,-7%,-2%,11µM*
CCOn1c(-n2nc(C)cc2C)nc2ccccc2c1=O,-1%,-11%,0%,-5%,-9%
O=C(NN=Cc1ccccc1O)c1cccc([N+](=O)[O-])c1,nt,nt,68%,?,10µM*
CCOc1ccc(NC(=O)CN2CCSc3ccc(S(=O)(=O)N4CCCC4)cc32)cc1,19%,nt,nt,-10%[46.1 µM],nt
COC(=O)c1ccc2c(c1)N(CC(=O)Nc1cccc(Cl)c1C)C(=O)c1ccccc1S2,?,nt,nt,19%[46.1 µM],nt
COc1cc(/C=N/Nc2nn3cnnc3c3ccccc23)ccc1O,0%,-24%,36%,?,-29%
Cc1ccc(NC(=O)CSc2nnc(Cc3cccn3C)n2-c2ccc(F)cc2)cc1,?,57%,2%,-6%,-4%
CCN(CC)C(=O)c1sc2c(c1C)c(=O)n(CCc1ccccc1)c(=O)n2Cc1cccc(Cl)c1,5%,nt,nt,6.3µM*,nt
O=C(Cc1ccccc1)N/N=C/c1cc(Br)cc(Br)c1O,2%,-53%,77%,?,?
CCc1ccc(C2CC(=O)c3c([nH]c(C(=O)OCCOc4ccccc4)c3C)C2)cc1 (configuration not stated),18%,nt,nt,?,?
O=C(CCc1ccccc1)c1c(O)cc(O)cc1O,4%,18µM*,-1%,nt,nt
Cc1cc(SCC(=O)c2ccc(O)c(O)c2)n2nc(C)c(-c3ccccc3)c2n1,4%,6.3µM*,80%,nt,nt
